The record followed here is PubChem BioAssay (Tox21).

Molecules are shown by their SMILES. Values joined by “and” are separate entries in the source; they are usually repeats but may differ in a detail not shown here. Equal entries are not always repeated. A number with no mark means an inactive call. Records with an inconclusive call do not appear. Active and inactive are the calls of the source. Unless noted, calls come from the whole dose curve; as a rule, active = well fitted curve in the direction sought with a large enough effect in the repeat runs; inconclusive = weak or mixed curves; inactive = no such curve, though single readings can be large; an effect the other way counts as inactive or inconclusive.

Assay [1] is described as follows: qHTS assay to identify small molecule antagonists of the estrogen related receptor signaling pathway with the pleiotropic PPARgamma coactivator (PGC) from Tox21 10K library - cell viability counter screen (AID 1224840; active = well fitted cell-killing curve with a large enough effect in the repeat runs, not every such curve was filed as active; note: nearly all actives have a fitted effect of over 40% in size; note: potency is the fitted concentration of half-maximal effect). In short, it runs like this: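 Fluorescence read-out of CellTiter-Fluor viability reagent, added after cells had been exposed to compound in DMSO for 17.5 h at 37 C; 30 min development at 37 C/5% CO2. Cells: PGC/ERR line, 2,000/well.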

The target in assay [2] is Thyrotropin receptor (Homo sapiens) (UniProt P16473). In words: qHTS assay to identify small molecule agonists of the thyroid stimulating hormone receptor (TSHR) signaling pathway (AID 1224843; calls by dose curve; note: % is set by controls: 0 for no effect and ±100 for the full control effect; nearly all actives have a fitted effect of over 45% in size). In short, it runs like this: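 A cell-based cAMP HTRF format was run in TSHR-transfected HEK293 cells, 800 per well. Treatment: 30 min, room temperature. Detection: 1 h with labelled cAMP and anti-cAMP cryptate. Concentration-response over 15 points, three replicates.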
Chain of Thyrotropin receptor (Homo sapiens) (P16473 whole entry, looked up): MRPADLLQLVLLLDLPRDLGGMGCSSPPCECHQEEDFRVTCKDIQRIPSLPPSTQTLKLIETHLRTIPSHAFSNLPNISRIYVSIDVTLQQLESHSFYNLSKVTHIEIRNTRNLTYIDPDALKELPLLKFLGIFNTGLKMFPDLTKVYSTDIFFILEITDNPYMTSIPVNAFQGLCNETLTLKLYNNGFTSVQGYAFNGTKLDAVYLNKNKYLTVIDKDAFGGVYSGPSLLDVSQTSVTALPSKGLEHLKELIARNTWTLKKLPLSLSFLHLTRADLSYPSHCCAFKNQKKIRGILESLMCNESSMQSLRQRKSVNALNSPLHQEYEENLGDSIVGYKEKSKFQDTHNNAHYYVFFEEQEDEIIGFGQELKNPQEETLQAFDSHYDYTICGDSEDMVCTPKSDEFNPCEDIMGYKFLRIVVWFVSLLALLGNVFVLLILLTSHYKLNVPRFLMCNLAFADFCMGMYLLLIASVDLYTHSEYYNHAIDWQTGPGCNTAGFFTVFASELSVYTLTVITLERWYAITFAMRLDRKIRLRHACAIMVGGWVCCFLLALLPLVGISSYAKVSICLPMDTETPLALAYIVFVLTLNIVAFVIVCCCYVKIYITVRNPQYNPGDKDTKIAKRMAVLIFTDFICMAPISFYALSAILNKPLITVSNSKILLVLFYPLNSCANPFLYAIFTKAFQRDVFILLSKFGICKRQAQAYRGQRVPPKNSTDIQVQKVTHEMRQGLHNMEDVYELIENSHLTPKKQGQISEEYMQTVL

Assay [3] is described as follows: qHTS RealTime-Glo MT Cell Viability Assay in HEK293 cells - 8 hour (AID 1224887). Note: nearly all actives have a fitted effect of over 50% in size. Note: potency is the fitted concentration of half-maximal effect. The method in brief: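 Luminescence readout at each listed time point; HEK293, 600 cells/well, RealTime-Glo MT reagent added with cells; compounds pinned (23 nL in DMSO) after 5 h at 37 C; continuous culture at 37 C.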
The target in assay [4] is Estrogen receptor (Homo sapiens) (UniProt P03372). In words: qHTS assay to identify small molecule antagonists of the estrogen receptor alpha (ER-alpha) signaling pathway using the BG1 cell line in the presence of 0.1 nM 17-beta-estradiol (AID 1259244). Note: nearly all actives have a fitted effect of over 50% in size. Note: potency is the fitted concentration of half-maximal effect. The method in brief: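 Luminescence after ONE-Glo (30 min, room temperature) measured ERE-luciferase activity in VM7Luc4E2 cells treated 22 h with compound and 0.1 nM final 17beta-estradiol as stimulator.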
Chain of Estrogen receptor (Homo sapiens) (P03372 whole entry, looked up): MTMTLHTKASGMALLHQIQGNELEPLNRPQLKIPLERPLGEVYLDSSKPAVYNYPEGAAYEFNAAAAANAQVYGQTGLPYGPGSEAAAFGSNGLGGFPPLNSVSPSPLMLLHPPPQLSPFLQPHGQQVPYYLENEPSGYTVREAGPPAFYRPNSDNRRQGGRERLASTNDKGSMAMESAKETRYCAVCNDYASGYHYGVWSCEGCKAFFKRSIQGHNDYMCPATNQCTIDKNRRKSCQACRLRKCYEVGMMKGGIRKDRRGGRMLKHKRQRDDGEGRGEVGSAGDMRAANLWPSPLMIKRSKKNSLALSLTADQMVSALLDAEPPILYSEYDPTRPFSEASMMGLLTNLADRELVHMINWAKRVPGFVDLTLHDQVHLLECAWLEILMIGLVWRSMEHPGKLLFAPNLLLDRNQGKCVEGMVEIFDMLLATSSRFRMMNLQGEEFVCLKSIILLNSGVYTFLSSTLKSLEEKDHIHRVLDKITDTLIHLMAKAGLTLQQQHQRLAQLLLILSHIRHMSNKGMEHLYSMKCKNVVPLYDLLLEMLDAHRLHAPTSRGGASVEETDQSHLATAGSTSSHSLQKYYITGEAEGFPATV

Assay [5] has as its target Thyrotropin receptor (Homo sapiens) (UniProt P16473). In words: qHTS assay to identify small molecule antagonists of the thyroid stimulating hormone receptor (TSHR) signaling pathway (AID 1259385; calls by dose curve; note: nearly all actives have a fitted effect of over 20% in size; note: potency is the fitted concentration of half-maximal effect). The method in brief:
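Antagonist mode: compound-treated TSHR-expressing HEK293 cells were stimulated with 1.5 ng/mL TSH (final) in presence of Ro20-1724 for 30 min at RT. HTRF cAMP detection after 1 h; each compound tested at 15 concentrations, triplicate.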

Assay [6] is described as follows: qHTS assay to identify small molecule antagonists of the progesterone receptor (PR) signaling pathway - cell viability counter screen (AID 1346798). Note: nearly all actives have a fitted effect of over 50% in size. Note: potency is the fitted concentration of half-maximal effect. In short, it runs like this: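 Cytotoxicity read as CellTiter-Glo luminescence (30 min, room temperature) in the same wells as the beta-lactamase readout. HEK293T PR-UAS-bla cells in charcoal-stripped 2% FBS received compound and R5020, then 16 h at 37C, 5% CO2.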

Assay [7] can be described thus: qHTS assay to identify small molecule agonists of the progesterone receptor (PR) signaling pathway - cell viability counter screen (AID 1346799; calls by dose curve; note: % is set by controls: 0 for no effect and ±100 for the full control effect; nearly all actives have a fitted effect of over 45% in size). The method in brief:
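Cytotoxicity measured by CellTiter-Glo luminescence (30 min, RT) in the same wells as the PR beta-lactamase agonist read. Those HEK293T cells had 16 h compound treatment at 37 C in 2% charcoal-stripped FBS medium.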

In assay [8] the target is Thyrotropin-releasing hormone receptor (Homo sapiens) (UniProt P34981). Briefly: qHTS assay to identify small molecule antagonists of the thyrotropin-releasing hormone receptor (TRHR) signaling pathway (AID 1346877; active = well fitted inhibition curve with a large enough effect in the repeat runs, not every such curve was filed as active; note: series mostly up to about 51 µM; % is set by controls: 0 for no effect and ±100 for the full control effect). In short, it runs like this: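 HEK293/TRHR cells, 18 h, 37 °C; Ca2+ dye 2 h; cpd 5 min RT; TRH 1 nM final; fluorescence read 3 min, 1 s intervals; 15 concs, triplicate.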
Chain of Thyrotropin-releasing hormone receptor (Homo sapiens) (P34981 whole entry, looked up): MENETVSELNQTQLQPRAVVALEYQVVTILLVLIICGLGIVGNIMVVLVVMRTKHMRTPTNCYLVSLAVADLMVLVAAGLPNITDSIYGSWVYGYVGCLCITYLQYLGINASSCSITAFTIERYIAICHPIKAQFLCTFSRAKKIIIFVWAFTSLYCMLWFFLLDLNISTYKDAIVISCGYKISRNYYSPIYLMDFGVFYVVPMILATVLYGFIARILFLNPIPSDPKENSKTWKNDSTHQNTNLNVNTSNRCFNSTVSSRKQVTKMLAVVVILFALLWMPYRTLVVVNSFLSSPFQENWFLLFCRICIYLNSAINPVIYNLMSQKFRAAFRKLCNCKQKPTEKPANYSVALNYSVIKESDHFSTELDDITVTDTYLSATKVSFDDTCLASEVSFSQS

The nature of assay [9]: qHTS assay to test for compound auto fluorescence at 460 nm (blue) in HEK293 cells (AID 720678). Note: % is set by controls: 0 for no effect and ±100 for the full control effect. The method in brief:
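Triamterene serves as the blue fluorophore standard. Compound signal at 405/460 nm is read in HEK293 wells (2,000 cells, 10% dialyzed FBS) after overnight treatment at 37C.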

A short description of assay [10]: qHTS assay to test for compound auto fluorescence at 460 nm (blue) in HEK293 cell free culture (AID 720681). Note: % is set by controls: 0 for no effect and ±100 for the full control effect. The method in brief:
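Blue fluorescence (Ex 405/Em 460 nm, triamterene-equivalent) was read immediately after pin transfer of compound or DMSO into medium (DMEM, 10% FBS) without cells.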

Assay [11] can be described thus: qHTS assay to test for compound auto fluorescence at 535 nm (green) in HepG2 cell free culture (AID 720686). Note: % is set by controls: 0 for no effect and ±100 for the full control effect.
Assay [12] is described as follows: qHTS assay for identifying genotoxic compounds that show differential cytotoxicity against isogenic chicken DT40 cell lines with known DNA damage response pathways - Rev3 mutant cell line (AID 743014). Note: nearly all actives have a fitted effect of over 55% in size. Note: potency is the fitted concentration of half-maximal effect.
Assay [13] in a line: qHTS assay for identifying genotoxic compounds that show differential cytotoxicity against isogenic chicken DT40 cell lines with known DNA damage response pathways - Rad54/Ku70 mutant cell line (AID 743015). Note: nearly all actives have a fitted effect of over 60% in size. Note: potency is the fitted concentration of half-maximal effect.
A short description of assay [14]: qHTS assay to identify small molecule antagonists of the thyroid receptor (TR) signaling pathway (AID 743065). Note: nearly all actives have a fitted effect of over 55% in size. Note: potency is the fitted concentration of half-maximal effect. In short, it runs like this: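 Antagonism measured as loss of luciferase signal in GH3 cells stably carrying a TRE-luciferase reporter, co-treated with compound and T3 (1 nM final) for 23.5 h at 37 C. Viability was read in the same well by CellTiter-Fluor.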

Assay [15] can be described thus: qHTS assay to identify small molecule antagonists of the estrogen related receptor signaling pathway with the pleiotropic PPARgamma coactivator (PGC) from Tox21 10K library (AID 1224841; call rule not given here; note: potency is the fitted concentration of half-maximal effect; actives are mostly falling curves and most rising ones were filed inactive; nearly all actives have a fitted effect of over 50% in size). In short, it runs like this:
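Luminescence read-out (One-Glo luciferase reagent, 30 min at room temperature) from PGC/ERR cells exposed to DMSO-dissolved test compounds for 18 h at 37 C; cells, 2,000 per well, had been preincubated 6 h before compound transfer.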

A short description of assay [16]: qHTS assay to identify small molecule antagonists of the estrogen related receptor (ERR) signaling pathway from Tox21 library (AID 1224848). Note: nearly all actives have a fitted effect of over 50% in size. Note: potency is the fitted concentration of half-maximal effect. In short, it runs like this: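 ERR cell line, 2,000 cells/well. 6 h settle, then compound (DMSO) added; 18 h at 37 C; ONE-Glo luminescence after 30 min RT.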
Assay [17] addresses Androgen receptor (Homo sapiens) (UniProt P10275). Briefly: qHTS assay to identify small molecule agonists of the androgen receptor (AR) signaling pathway in the presence of an antagonist (AID 1259381; calls by dose curve; note: % is set by controls: 0 for no effect and ±100 for the full control effect; nearly all actives have a fitted effect of over 15% in size). The method in brief:
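Luciferase read-out (ONE-Glo, 30min room temperature) in MDA-kb2 MMTV-reporter cells; agonist mode run in presence of AR antagonist nilutamide, 3.0uM final. Compounds tested as 15-point series, 16hr exposure at 37C, 0% CO2.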

In assay [18] the target is Estrogen receptor beta (Homo sapiens) (UniProt Q92731). In words: qHTS assay to identify small molecule agonists of the estrogen receptor beta (ER-beta) signaling pathway (AID 1259377; active = well fitted activation curve with a large enough effect in the signal ratio in the repeat runs, not every such curve was filed as active; the % refers to the signal ratio; note: % is set by controls: 0 for no effect and ±100 for the full control effect). The method in brief:
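Ratiometric beta-lactamase FRET read-out came after 2 h substrate loading at room temperature. It followed 16 h compound treatment at 37C of GripTite HEK293T cells carrying a UAS-bla reporter, plated in 2% charcoal-stripped FBS medium.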

A short description of assay [19]: qHTS assay to test for compound auto fluorescence at 590 nm (red) in HepG2 cells (AID 720674). Note: % is set by controls: 0 for no effect and ±100 for the full control effect. In short, it runs like this: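 1 hr compound incubation on HepG2 cells, 37 C, 5% CO2; plate read ex 540 nm / em 590 nm; intensities reported as Rose Bengal sodium equivalents.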
Assay [20] can be described thus: qHTS assay to identify small molecule antagonists of the farnesoid-X-receptor (FXR) signaling pathway - cell viability counter screen (AID 743221; active = well fitted cell-killing curve with a large enough effect in the repeat runs, not every such curve was filed as active). In short, it runs like this: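 Cytotoxicity counter screen run in the FXR-bla reporter wells: HEK 293T cells exposed to compound with 50 uM (final) chenodeoxycholic acid for 16 h, 37 C, then viability measured by CellTiter-Glo luminescence after 30 min, room temperature.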

Chain of Androgen receptor (Homo sapiens) (P10275 whole entry, looked up): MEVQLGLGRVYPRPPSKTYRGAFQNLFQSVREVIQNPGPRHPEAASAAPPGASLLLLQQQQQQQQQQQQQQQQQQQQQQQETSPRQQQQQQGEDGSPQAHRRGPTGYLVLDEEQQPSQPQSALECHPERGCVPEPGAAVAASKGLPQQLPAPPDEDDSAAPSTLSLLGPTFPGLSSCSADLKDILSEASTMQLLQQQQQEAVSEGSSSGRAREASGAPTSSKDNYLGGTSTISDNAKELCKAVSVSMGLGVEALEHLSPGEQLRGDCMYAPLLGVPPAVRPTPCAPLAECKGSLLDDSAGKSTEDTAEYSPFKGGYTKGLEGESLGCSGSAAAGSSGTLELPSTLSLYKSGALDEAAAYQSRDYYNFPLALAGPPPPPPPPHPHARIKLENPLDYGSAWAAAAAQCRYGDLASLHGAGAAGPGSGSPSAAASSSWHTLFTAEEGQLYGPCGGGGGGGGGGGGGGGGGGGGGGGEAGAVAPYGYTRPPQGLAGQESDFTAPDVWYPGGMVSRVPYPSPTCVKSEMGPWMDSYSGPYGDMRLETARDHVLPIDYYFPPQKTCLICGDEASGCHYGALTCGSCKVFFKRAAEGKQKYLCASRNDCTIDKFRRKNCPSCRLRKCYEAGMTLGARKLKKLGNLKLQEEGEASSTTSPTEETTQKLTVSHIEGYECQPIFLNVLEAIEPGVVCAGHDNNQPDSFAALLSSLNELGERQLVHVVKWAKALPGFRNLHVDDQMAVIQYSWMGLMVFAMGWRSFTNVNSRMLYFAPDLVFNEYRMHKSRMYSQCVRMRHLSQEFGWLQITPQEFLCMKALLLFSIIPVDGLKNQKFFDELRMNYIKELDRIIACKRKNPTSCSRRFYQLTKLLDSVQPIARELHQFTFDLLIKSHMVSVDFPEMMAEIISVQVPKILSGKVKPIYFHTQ
Chain of Estrogen receptor beta (Homo sapiens) (Q92731 whole entry, looked up): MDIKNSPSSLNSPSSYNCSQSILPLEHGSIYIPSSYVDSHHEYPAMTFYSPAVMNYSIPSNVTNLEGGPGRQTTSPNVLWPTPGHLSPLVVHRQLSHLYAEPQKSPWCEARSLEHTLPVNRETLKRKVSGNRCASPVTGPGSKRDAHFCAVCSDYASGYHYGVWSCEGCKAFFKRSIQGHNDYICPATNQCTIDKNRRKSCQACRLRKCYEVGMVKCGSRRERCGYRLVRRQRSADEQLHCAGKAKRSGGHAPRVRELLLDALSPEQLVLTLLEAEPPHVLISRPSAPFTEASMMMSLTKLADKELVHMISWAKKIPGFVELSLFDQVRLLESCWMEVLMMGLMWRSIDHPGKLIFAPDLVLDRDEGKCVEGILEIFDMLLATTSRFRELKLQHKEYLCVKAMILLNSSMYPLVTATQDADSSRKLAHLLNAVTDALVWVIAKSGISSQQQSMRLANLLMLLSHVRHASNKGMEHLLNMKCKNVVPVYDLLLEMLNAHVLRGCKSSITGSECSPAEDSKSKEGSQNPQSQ

As for `Cc1ccc2nc3sc(=O)sc3nc2c1`, the viability change, negative = cytotoxic in [1] was -9.2% [at 19 µM]. In assay [2], the activation is -7.09% [at 19 µM]. Moreover, the activity change, negative = cytotoxicity is 4.11% [at 15.8 µM] in assay [3], -19.3% [at 18.9 µM] in assay [6] and -2.84% [at 19 µM] in assay [7]. Also, the activity change, negative = inhibition in [4] is -0.302% [at 19 µM]; in [5], 2.89% [at 19 µM]. Besides, in assay [8], the activity, negative = inhibition is 3.17% [at 10.5 µM].
On to `CO/C=C(/C(=O)OC)c1ccccc1Oc1cc(Oc2ccccc2C#N)ncn1`, for which the Potency result in [9], in [10], in assay [11] and in assay [17] was “inactive” each time. The Potency in assay [12] is 0.103 µM (active); in assay [13] it was 0.312 µM (active); in [14], 411 nM (active); in assay [1], 36.7 µM (active); in assay [15], 16.4 µM (active); in [16] it was 2.06 µM (active). Besides, the Potency in [4] is 5.18 µM (active); in [5], 61.1 µM (active); in [6], 51.8 µM (active). For the same molecule, in [8], the molecule was called inactive.
On to `N#Cc1cc([N+](=O)[O-])ccc1N`, for which the Potency entry in assay [2], in assay [16], in [3], in [4], in assay [5] and in assay [6] was “inactive” each time. For the same molecule, the Potency entry in [7] is “inactive”. The result in assay [18] and in assay [8] was inactive.
With `O=S(=O)(C(Cl)(Cl)Cl)C(Cl)(Cl)Cl`, the Potency was 48.6 µM (active) in assay [1], 54.5 µM (active) in [16], 15.5 µM (active) in assay [3] and 27.3 µM (active) in [4]. Moreover, the Potency result in [17], in [6] and in assay [7] was “inactive” in each case.
In the case of `Cc1cc(C)c(C(=O)P(=O)(c2ccccc2)c2ccccc2)c(C)c1`, the Potency result in assay [1], in assay [2], in [4], in [17] and in assay [5] was “inactive” each time. Further, the Potency in [15] is 54.5 µM (active); in assay [16] it was 54.5 µM (active); in [3], 43.6 µM (active).
For `O=C1C(I)=CC(=C(c2cc(I)c(O)c(I)c2)c2ccccc2C(=O)O)C=C1I`, the molecule was classed as inactive in assay [19]. The Potency result in assay [10], in assay [12], in [13], in [20], in assay [1] and in assay [2] was “inactive” throughout. Moreover, the Potency result in assay [3], in assay [4] and in assay [5] was “inactive” throughout. In addition, the Potency in assay [14] is 29.8 µM (active) and 23.7 µM (active).
For `C=CC(=O)OCCCC`, the Potency result in assay [5] was “inactive”.
Take `O=[N+]([O-])c1c(Cl)c(Cl)cc(Cl)c1Cl`: in assay [19], the molecule was called inactive. The Potency entry in [9], in assay [10], in assay [11], in assay [14], in [20] and in [1] was “inactive” in each case. Besides, the Potency result in assay [16], in [4] and in [6] was “inactive” in each case.
